The source of these data is PubChem BioAssay AID652245 (The Scripps Research Institute Molecular Screening Center, 2013).

SMILES strings stand for the structures. The whole screen tested about 1,600 compounds, of which about 920 (58%) were called active. The set was probably picked from earlier hits. These entries were drawn from the full list. Unmarked numbers belong to inactive results.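 How the source made its calls: active means inhibition above the primary screen's cutoff, the mean inhibition of all screened compounds plus 3 SD (cut at about 13% in these data); inactive means the rest.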

Sequence of Galanin receptor type 3 (Homo sapiens) (O60755 1-299 limits assumed): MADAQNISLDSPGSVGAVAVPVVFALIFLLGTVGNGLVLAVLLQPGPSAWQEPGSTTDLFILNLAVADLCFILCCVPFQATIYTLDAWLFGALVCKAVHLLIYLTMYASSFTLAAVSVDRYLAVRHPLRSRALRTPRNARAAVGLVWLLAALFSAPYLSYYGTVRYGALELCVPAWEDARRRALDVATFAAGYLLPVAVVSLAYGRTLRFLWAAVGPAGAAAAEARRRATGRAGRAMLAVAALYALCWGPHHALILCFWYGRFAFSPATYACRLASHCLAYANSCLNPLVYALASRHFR

This test has as its target Galanin receptor type 3 (Homo sapiens) (UniProt O60755). Description: blockers of human galanin receptor 3 – cell-based, fluorescence, triplicate, confirmation (AID 652245).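 Further: 0% = forskolin plus galanin and 100% = forskolin alone with DMSO.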 The settings on record: HEK293 GalR3 CNG cAMP biosensor, membrane potential fluorescence; at 3 µM; stronger effect = higher value; challenged with forskolin and galanin at EC90; galR3 fused to GalR1 carboxy tail.
As usually defined, the inhibition is the drop in the measured response relative to a control, in per cent. `CC(=O)c1c(C)[nH]c(C(=O)COC(=O)c2cccc(S(=O)(=O)N(C)c3ccccc3)c2)c1C`: the inhibition is 82.3% (active).

For the molecule `COc1ccc(NS(=O)(=O)c2ccc(NC(=O)c3ccc(N(C)S(C)(=O)=O)cc3)cc2)cc1`, the inhibition was 106% (active).

Take `CN(Cc1cccnc1)C(=O)c1cc(COc2ccc3ncccc3c2)on1`: the inhibition is 103% (active).

`COc1ccc(C(=O)COC(=O)COc2ccc(C)c(C)c2)cc1`: the inhibition was -0.4%.

Turning to `CC(C)(CNC(=O)c1ccc(Cl)c(S(=O)(=O)N2CCc3ccccc3C2)c1)N1CCOCC1`, the inhibition was 111% (active).

On to `COc1ccc(C2CC(=O)Nc3sc(=N)c4c(N)c(C#N)c(N)nc4c32)cc1OC` (configuration not stated), for which the inhibition is 69.2% (active).

Regarding `COc1cc(C(=O)Nn2c(O)c(C3=c4ccccc4=NC3=O)sc2=S)ccc1O`, the inhibition was 5.9%.

Turning to `COc1ccc(CCNc2nc3ccc(C)cc3n3cnnc23)cc1OC`, the inhibition was 12.1%.

`O=C(Nc1ccccc1Cl)/C(Cl)=C(\Cl)S(=O)c1ccccc1` (configuration not stated): the inhibition was 21.5% (active).

Consider `CCN1/C(=C\c2ccc3ccccc3[n+]2CC)Sc2cc(C)ccc21`, for which the inhibition was 55.5% (active).

In the case of `O=C(/C=C/c1c(F)cccc1Cl)Nc1nn[nH]n1`, the inhibition is 5.44%.

With `COc1cc(Cl)c(C)cc1NC(=O)[C@@H]1CCCN1C(=O)c1cccs1`, the inhibition is 17.8% (active).

Consider `NC(=O)c1ccc(NC(=O)COC(=O)C(Cc2ccccc2)NC(=O)c2ccccc2)cc1` (configuration not stated), for which the inhibition is 22.3% (active).

`CCOc1ccc(C(C)=O)cc1COC(=O)c1cnc(Cl)c(Cl)c1`: the inhibition was 15.3% (active).

In the case of `Cn1c(CN2CCOCC2)nc2cc(NC(=O)c3ccc(Cl)cc3)ccc21`, the inhibition is 85.6% (active).

With `Nc1ncnc2c1ncn2C1OC(CO)CC1O` (configuration not stated), the inhibition is 49.1% (active).

With `O=C(CC1C(=O)NCCN1CC(c1ccccc1)c1ccccc1)NCCc1cn[nH]c1` (configuration not stated), the inhibition was -1.25%.

With `COC(=O)c1cccc([N+](=O)[O-])c1CS(=O)(=O)c1ccc(C)cc1`, the inhibition is 4.93%.

For `COc1ccc(-c2csc(-c3cccs3)n2)cc1OC`, the inhibition was -4.97%.

Consider `COc1ccc(-c2[nH]nc3c2C(c2ccncc2)C(C#N)=C(N)O3)cc1` (configuration not stated), for which the inhibition is 7.93%.

Regarding `CNC(=O)NC(=O)CSc1nnc(-c2ccc(F)cc2)n1CC1CCCO1` (configuration not stated), the inhibition is 22% (active).

As to `Cc1nc2ccccc2cc1OCc1ccc(F)cc1`, the inhibition was 83.8% (active).

In the case of `CCN(CC(=O)NCc1ccc(Cl)cc1)C(=O)CSc1ccccc1`, the inhibition is 56.2% (active).

For `Cc1ccc(F)cc1NC(=O)Cc1nn(C)c(=O)c2ccccc12`, the inhibition is 5.03%.

In the case of `Nc1nc(NCC(=O)O)nc(N2CCCCCC2)c1[N+](=O)[O-]`, the inhibition is 8.6%.

For `CCOC(=O)c1cc2n(c1C)-c1ccccc1C2=O`, the inhibition is 3.19%.

Turning to `O=C(CC(O)(C(F)(F)F)C(F)(F)F)Nc1ccc(Cl)c(Cl)c1`, the inhibition was 81.5% (active).

With `CSc1nc(N)c(C#N)c(-c2ccccc2Cl)c1C#N`, the inhibition was 84.8% (active).

As for `C[C@@]12C(=O)N(c3cccc(Br)c3)C(=O)N1[C@H](c1ccc(Cl)cc1)[C@@H]1C(=O)N(C3CCCCC3)C(=O)[C@@H]12`, the inhibition is -8.96%.

For the molecule `CCCCNC(=O)c1ccccc1NC(=O)C1=C(C)OCCS1`, the inhibition is 1.8%.

With `CC(C)[C@@H](C(=O)OCC(=O)c1ccc2c(c1)NC(=O)CO2)N1C(=O)c2ccccc2C1=O`, the inhibition is 8.91%.

On to `c1coc(CNc2ncnc3ccccc23)c1`, for which the inhibition was 28.1% (active).

Consider `Cn1c(N)c(C(=O)COC(=O)c2cnc(Cl)c(Cl)c2)c(=O)n(C)c1=O`, for which the inhibition is 15.8% (active).

For `COc1cc2c(cc1OC)C(c1cccc([N+](=O)[O-])c1)=NCC2`, the inhibition is 17.9% (active).

With `CSc1nc(N(C)NC(=O)c2cccc(C)c2)c2ccccc2n1`, the inhibition is 6%.

For the molecule `COCCNC(=O)/C(C#N)=C/c1cccc(OCc2ccccc2)c1`, the inhibition was -3.13%.

Regarding `COc1ccc(C2Nc3ccccc3C(=O)N2c2ccc(Cl)cc2)cc1Cn1cc([N+](=O)[O-])cn1` (configuration not stated), the inhibition was 36.9% (active).

As to `CCc1ccc(-c2nc(SCC(=O)NC3CCCC3)n[nH]2)cc1`, the inhibition is 3.25%.

Take `CC(=O)N1CCCc2cc(S(=O)(=O)N3CCCC(C(=O)N4CCN(c5cccc(Cl)c5)CC4)C3)ccc21` (configuration not stated): the inhibition is 92.5% (active).

As for `CCCn1nc(C(=O)NNC(=O)CSCC(=O)Nc2cc(C)on2)c2ccccc2c1=O`, the inhibition is 3.6%.

Consider `Cn1nccc1C(=O)NC1CCCc2c1cnn2-c1ccc(F)cc1F` (configuration not stated), for which the inhibition is 114% (active).

With `O=C(NC(Nc1nc2ccc([N+](=O)[O-])cc2s1)(C(F)(F)F)C(F)(F)F)c1ccccc1`, the inhibition is 43% (active).

For `CCOc1ccc(Br)cc1CSC(=N)N`, the inhibition was 56.7% (active).

Consider `CCOc1cc(C(=O)N2CCc3cc(OC)c(OC)cc3C2)ccc1OC(F)F`, for which the inhibition was 6.34%.

Consider `CC(=O)OC(C)C[N+](C)(C)C` (configuration not stated), for which the inhibition was 78% (active).

As to `O=C(Nc1ccc(CSc2ccccc2)cc1)c1ccc(CN2CCOCC2)cc1`, the inhibition was 113% (active).

With `OC[C@@H]1CN(Cc2ccc(-c3ccccc3)cc2)C[C@H](n2cnc3c(NC4CCCC4)ncnc32)O1`, the inhibition was 92.5% (active).

Regarding `Cn1cnc([N+](=O)[O-])c1Nc1ccccc1O`, the inhibition was 10.2%.

Turning to `CCNC(=S)Nc1ccc(OC(F)(F)F)cc1`, the inhibition was 18.3% (active).

With `COc1ccc(N(C(=O)CNC(=O)c2ccco2)C(C(=O)NCC2CCCO2)c2ccccc2)cc1Cl` (configuration not stated), the inhibition is 0.26%.

As for `Cc1c(Cl)cccc1NC(=O)CSc1ccc(-c2cccnc2)nn1`, the inhibition is -1.99%.

As for `CSc1nccc(NC(=O)c2ccc(C(C)(C)C)cc2)n1`, the inhibition is 104% (active).

As to `CCCOc1ccc(Cc2c(Cl)nc(SC)nc2NC)cc1`, the inhibition is 94.2% (active).

In the case of `COCCN1Cc2cccc(C(=O)Nc3ccccc3OC)c2C1=O`, the inhibition was 32.4% (active).

For the molecule `CC1(C)CC(N2CCN(C(c3ccccc3)c3ccccc3)CC2)=CC(=[N+]2CCCCC2)C1`, the inhibition is 45% (active).

As for `COC(=O)c1ccc(/C=N/N2C(C)CCCC2C)cc1` (configuration not stated), the inhibition was 14.9% (active).

For `Nc1nonc1-n1nnc(C(=O)N/N=C/c2cc(Br)ccc2O)c1CSC1=NCCS1`, the inhibition is 63.2% (active).

Regarding `CC(CCc1ccccc1)NCC(O)c1cccc([N+](=O)[O-])c1` (configuration not stated), the inhibition is 22.3% (active).

As to `Cc1ccc(S(=O)(=O)N2CCN(C(=O)COC(=O)c3c(C)cc(C)cc3C)CC2)c(C)c1`, the inhibition was 3.27%.

Turning to `C#Cc1ccc(NC(=O)C2(C)CCN2C(=O)Cc2ccc(-c3ccccc3)cc2)cc1` (configuration not stated), the inhibition is 90.1% (active).

With `Cc1c(C=O)c2ccccc2n1CC(=O)O`, the inhibition was -2.92%.

As to `CCn1c(-c2cc(OC)ccc2OC)csc1=Nc1c(C)n(C)n(-c2ccccc2)c1=O`, the inhibition was 2.25%.

For the molecule `CCOC(=O)c1c(NC(=O)CSc2nccc(=O)[nH]2)sc(C)c1C`, the inhibition was -4.89%.

Take `c1ccc(Cc2ccc(OCCn3ccnc3)cc2)cc1`: the inhibition is 35.9% (active).

Regarding `C=CCC1(CC=C)CCCN1C(=O)c1cc(COc2ccc(-n3cncn3)cc2)on1`, the inhibition was 104% (active).

On to `COc1ccc(OC)c(NC(=O)CSc2nc(N)c(-c3ccccc3)c(=O)[nH]2)c1`, for which the inhibition is 38% (active).

Consider `COc1cc(NC(=O)c2cc([N+](=O)[O-])ccc2Br)ccc1NC(=O)c1ccco1`, for which the inhibition is 27.5% (active).
